Compound activity deposited in PubChem BioAssay by National Center for Advancing Translational Sciences (NCATS).
Only some compounds are listed: those with a hit (about 5.3% of all), similar ones and a draw of the others.
BAZ2B inh = inhibitors of human BAZ2B bromodomain | Potency, µM (series often up to 114 µM), for inactives: top-dose activity change, negative = inhibition, most hits filed as inhibitors | actives 4.4% (n = 360,000) | Q9UIF8 | AID 504333 | AlphaScreen BAZ2B-H3K14Ac peptide displacement; further: potency means the concentration at half of the fitted maximal effect; on the % scale 0 is the no-effect control and ±100 the full control effect; nearly all actives have a fitted effect of over 60% in size
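In this displacement format the biotinylated H3(5-23) peptide acetylated at Lys14 serves as ligand at 50 nM, with BAZ2B at 50 nM in PBS pH 7.4 containing 0.01% Tween-20. Donor and acceptor beads are 10 ug/mL final.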
JMJD2A Tudor = blocks the human JMJD2A Tudor domain; Potency, µM (titrated, usually from 114 µM), for the others: top-dose activity change, negative = inhibition, hits mostly inhibitors; O75164; AlphaScreen JMJD2A-Tudor / H3K4me3 peptide binding; actives 4.4% (n = 390,000); AID 504339; further: potency means the concentration at half of the fitted maximal effect; on the % scale 0 is the no-effect control and ±100 the full control effect; nearly all actives have a fitted effect of over 50% in size
Six1-Eya2 inh = Six1/Eya2 interaction inhibition; actives 0.56% (n = 360,000); activity change, % (concentration not given with the values); AlphaScreen GST-Six1/His-Eya2 binding, biochemical; stronger effect = lower value; Q15475+O00167; in the data active means activity change below about -65%; inconclusive means mostly about -30% to -63%; further: on the % scale 0 is the no-effect control and ±100 the full control effect
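GST-Six1 + His-Eya2 (5X stock: 250/500 nM); Tris pH 8.0, 300 mM NaCl, 0.05% BSA, 0.02% Tween 20; GSH donor/Ni acceptor beads; 1 h 37 °C dark; AlphaScreen readout.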
HP1b chromo inh = HP1-beta chromodomain-methylated histone interaction inhibition | P83916 | AlphaScreen HP1-beta / biotin-H3K9me3 peptide binding | Potency, µM (series often up to 114 µM), inactives show at the top dose activity change, negative = inhibition, most hits filed as inhibitors | actives 0.56% (n = 390,000) | AID 540317; further: potency means the concentration at half of the fitted maximal effect; nearly all actives have a fitted effect of over 70% in size
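HP1-beta protein (50 nM final) preincubated 30 min at room temperature with biotinylated H3(1-18)K9me3 peptide (50 nM) in PBS pH 7.4, 0.01% Tween-20, then compound added for 30 min. AlphaScreen streptavidin donor/nickel chelate acceptor beads (10 ug/mL final), 30 min dark, luminescence read.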
TDP1 inh = inhibitors of human tyrosyl-DNA phosphodiesterase TDP1. Q9NUW8. recombinant TDP1, AlphaScreen DNA substrate cleavage. Potency, µM (titrated, usually from 130 µM), for inactives: at the highest dose activity change, negative = inhibition, actives largely listed as inhibitors. actives 0.28% (n = 350,000); further: potency means the concentration at half of the fitted maximal effect; on the % scale 0 is the no-effect control and ±100 the full control effect; nearly all actives have a fitted effect of over 40% in size
Target sequence (Q9NUW8 whole entry, looked up): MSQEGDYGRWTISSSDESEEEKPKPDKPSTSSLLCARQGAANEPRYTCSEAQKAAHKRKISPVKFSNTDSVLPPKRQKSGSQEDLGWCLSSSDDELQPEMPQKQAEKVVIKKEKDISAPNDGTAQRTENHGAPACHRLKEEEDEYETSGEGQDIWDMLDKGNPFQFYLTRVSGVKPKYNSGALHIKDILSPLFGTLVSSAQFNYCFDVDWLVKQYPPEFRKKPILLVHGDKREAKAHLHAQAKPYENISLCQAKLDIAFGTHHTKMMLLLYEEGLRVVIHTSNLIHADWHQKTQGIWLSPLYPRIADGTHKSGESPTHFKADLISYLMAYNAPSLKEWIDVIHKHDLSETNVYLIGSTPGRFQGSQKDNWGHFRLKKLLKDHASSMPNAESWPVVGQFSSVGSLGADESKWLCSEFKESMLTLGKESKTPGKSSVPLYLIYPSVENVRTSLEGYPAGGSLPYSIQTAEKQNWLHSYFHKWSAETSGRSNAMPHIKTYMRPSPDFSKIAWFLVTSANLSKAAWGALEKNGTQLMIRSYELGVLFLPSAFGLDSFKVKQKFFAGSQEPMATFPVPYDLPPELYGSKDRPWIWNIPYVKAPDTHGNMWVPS
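Enzyme-compound mixtures sat 15 min at room temperature, followed by a 5 min reaction with 15 nM final substrate and 10 min with AlphaScreen beads. Recombinant human Tdp1 was used at 1 nM final.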
CtBP-E1A inh = blocks the CtBP interaction with E1A; AlphaScreen GST-E1A/His-CtBP binding, 1536-well; stronger effect = lower value; actives 0.49% (n = 340,000); activity change, % (concentration not given with the values); in the data active means activity change below about -65%; inconclusive means mostly about -30% to -63%; further: on the % scale 0 is the no-effect control and ±100 the full control effect
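Homogeneous bead-based format: GST-tagged E1A captured on glutathione donor beads, His-tagged CtBP on nickel acceptor beads; compounds precede bead addition by 2 h at 37 °C.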
Starred values were filed as active, the others as inactive; ? = inconclusive; nt = not tested or not shown; ! = repeats disagree; [ ] = dose if it differs, or a comment. Unless noted, the call rests on the fitted dose curve; in most records, active means well fitted inhibition curve with a large enough effect; inconclusive means small, poorly fitted or top-dose-only effect; inactive means no such curve, though single readings can be large or run the other way.

SMILES | BAZ2B inh | JMJD2A Tudor | Six1-Eya2 inh | HP1b chromo inh | TDP1 inh | CtBP-E1A inh
CCOC(=O)c1cnc2c(ccc3ccccc32)c1Nc1ccc(C(C)=O)cc1 | 2% | -13% | nt | 31% | nt | nt
CCOCCCNC(=O)c1c[nH]c2ccc(S(=O)(=O)N(C)c3ccc(Cl)cc3F)cc2c1=O | 0% | -23% | nt | 49% | -3% | nt
[Cd+2].[Cl-].[Cl-] | nt | nt | nt | nt | 3% | nt
CCCCCOc1c(OC)ccc2cc(C(=O)NCc3ccc4c(c3)OCO4)c(=O)[nH]c12 | nt | nt | nt | nt | 8% | nt
CN(C)c1c([N+](=O)[O-])cc(N2C(=O)C=CC2=O)cc1[N+](=O)[O-] | nt | 8.9µM* | -8 | 14µM* | nt | 2
CCc1ccc(N2C(=O)NC(=O)/C(=C/c3ccsc3)C2=O)cc1 | 2% | nt | nt | nt | 0% | nt
CCC(C)N1C(=O)/C(=C\c2cc3c4c(c2)CCCN4CCC3)C(=O)NC1=S (stereo unspecified) | ? | 14µM* | -13 | ? | -3% | -1
O=C(Cc1ccccc1)c1ccccn1 | nt | 3.5µM* | -78* | -20% | nt | -5
C[C@]12CC[C@@H]3c4ccc(O)c(O)c4CC[C@H]3[C@@H]1CC[C@@H]2O | 56µM* | 8.9µM* | -4 | 16µM* | 9% | -6
O=C(Nc1nnc(-c2ccco2)o1)c1cccc2ccccc12 | ? | ? | -28 | 32% | -2% | -14
C(CCOCC1CO1)COCC1CO1 (stereo unspecified) | nt | nt | nt | nt | 14% | nt
Cc1c(O)c(=O)ccn1C | 45µM* | 16µM* | -12 | 46% | 5% | -2
CC[C@H](C)/C=C(C)/C=C/C1=CC2=C(Cl)C(=O)[C@@](C)(OC(C)=O)C(=O)C2=CO1 | nt | 56µM* | -22 | 50µM* | nt | 3
COc1ccc(CCNCc2ccccc2)cc1 | 25µM* | 7.1µM* | 10 | ? | nt | nt
CCN1C(=O)/C(=C\c2ccc([N+](=O)[O-])s2)C(=O)NC1=S | 10µM* | nt | nt | nt | nt | nt
Cn1cccc1/C=C1\C(=O)NC(=O)N(Cc2ccco2)C1=O | 56µM* | 56µM* | -19 | 45µM* | 18µM* | -2
CN1/C(=C\C=C2C(=O)NC(=O)NC2=O)C(C)(C)c2ccccc21 | -12% | 4% | 4 | 37% | 5% | 3
Cc1cc(/C=C2\C(=O)NC(=O)N(Cc3ccccc3)C2=O)c(C)n1-c1ccc(Cl)c(C(=O)O)c1 | 32µM* | 45µM* | ? | -87% | nt | 6
Fc1ccc(CCNCc2ccccc2Cl)cc1 | 4% | 3% | 9 | 40% | -2% | 11
COc1cc(CN=Cc2c(O)n(Cc3ccccc3)c(=S)[nH]c2=O)cc(OC)c1 | -8% | -1% | -1 | 34% | 6% | 5
Cc1nn(Cc2ccccc2)c(C)c1C(=O)OCC(=O)NCc1ccco1 | -18% | 2% | -6 | 15% | 4% | 1
Cc1cccc(-c2nc(CN3C(=O)CN=C(c4ccccc4)c4ccccc43)c(C)o2)c1 | 22µM* | ? | nt | -21% | 9% | nt
CCOP(=S)(OCC)SCSC(C)(C)C | nt | nt | nt | nt | 7% | nt
CN1CCN(c2cccc3c2C(=O)c2ccccc2C3=O)CC1 | ? | ? | ? | -13% | 4% | ?
CN1C[C@H](C(=O)N[C@]2(C)O[C@@]3(O)[C@H]4CCCN4C(=O)[C@H](Cc4ccccc4)N3C2=O)C[C@H]2c3cccc4[nH]cc(c34)C[C@@H]21 | nt | nt | nt | nt | 18% | nt
SMILES | BAZ2B inh | JMJD2A Tudor | Six1-Eya2 inh | HP1b chromo inh | TDP1 inh | CtBP-E1A inh
Cc1ccc(N2C(=O)NC(=O)/C(=C\C=C\c3ccco3)C2=O)cc1C | 45µM* | ? | -15 | ? | -5% | 11
CCOC(C(=O)OCCC[N+](C)(CC)CC)(c1ccccc1)c1ccccc1 | -20% | -4% | 0 | 15% | 2% | -4
COc1ccccc1NC(=O)c1oc2ccccc2c1NC(=O)COc1cccc(C)c1 | -3% | -14% | nt | 43% | 6% | nt
O=C1NC(=S)N(c2ccc(F)cc2)C(=O)/C1=C\c1ccoc1 | 14µM* | 3.2µM* | -72* | 5.6µM* | nt | -9
COc1ccc(C(=O)C2CN(C)CC2c2ccc(Cl)cc2)cc1 (stereo unspecified) | -24% | -17% | -18 | 32% | 0% | -4
CCCCC(=O)N/N=C/c1c(O)n(CCc2ccc(OC)c(OC)c2)c(=O)[nH]c1=O | 50µM* | 0% | 5 | 28% | 11% | -8
C=CCBr | nt | nt | nt | nt | 13% | nt
